Reference: PubChem BioAssay (NCATS)
Several values for one entry are separate records, joined by “and”; a condition that tells them apart may be missing. Equal entries are not always repeated. Unmarked numbers belong to inactive results. Inconclusive results are not listed. Activity calls are given as the source filed them. Unless noted, the call rests on the fitted dose curve; in most records, active means well fitted curve in either direction with a large enough effect (not every such curve was filed as active); inconclusive means small, poorly fitted or top-dose-only effect, or another doubt; inactive means flat fitted curve, though single readings scatter. Where a SMILES comes first, the peptide text is derived from it.

Assays:
[1] = Cell Viability - BJ (AID 421; calls by dose curve;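 further: potency means the concentration at half of the fitted maximal effect; cells exposed to compound for 40 hours at 37 °C before readout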); details: BJ fibroblast viability, qHTS
Procedure, shortened: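 Luminescent ATP signal (CellTiter-Glo, 20 min at room temperature) served as the read-out of viable BJ cells after 40 hours of compound treatment. Responses were scaled between DMSO and 100 uM tamoxifen, and AC50 values were obtained by Hill modeling.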

[2] = Cell Viability - MRC5 (AID 434; calls by dose curve;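 further: potency means the concentration at half of the fitted maximal effect; potency reflects cytotoxicity seen as loss of intracellular ATP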); details: MRC5 lung fibroblast viability, qHTS
Procedure, shortened: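 qHTS cytotoxicity in human lung fibroblast MRC5 cells; 40 hr treatment, 37 °C; cellular ATP by luciferase luminescence; DMSO = 0%, 100 uM tamoxifen = 100% inhibition; Hill-fit AC50.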

[3] = biological target: Mitogen-activated protein kinase 10 (Mus musculus) (UniProt Q61831); test: JNK3 AlphaScreen Assay (AID 530); details: JNK3 lysate, c-Jun phosphorylation; series mostly up to 57.1 µM;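 further: kinase came from lysate of stimulated human HepG2 cells; signal reports phosphorylation of biotinylated GST-cJun 1-79 at Ser73 with 10 µM ATP; on the % scale 0 is the no-effect control and ±100 the full control effect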
Procedure, shortened: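 Room-temperature AlphaScreen kinase assay; pre-activated HepG2 lysate as JNK3 source, biotin-GST-cJun(1-79) substrate, 10 uM ATP, compound 15 min preincubation.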

[4] = Cell Viability - N2a (AID 540; active means well fitted curve in the direction sought with a large enough effect; an effect the other way counts as inactive or inconclusive; further: potency means the concentration at half of the fitted maximal effect; nearly all actives have a fitted effect of over 45% in size); details: N2a mouse neuroblastoma cell viability; activity change, negative = cytotoxicity: at 92.2 µM (top of the series)
Procedure, shortened: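 Mouse neuroblastoma N2a cells (1500/well) were preincubated 5 hr at 37 °C, then exposed to compounds for 40 hr at 37 °C in complete medium. Viability was read as intracellular ATP by CellTiter-Glo luminescence; AC50 from Hill fits.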

[5] = Cell Viability - Renal Proximal Tubule (AID 545; active means well fitted curve in the direction sought with a large enough effect; an effect the other way counts as inactive or inconclusive; further: nearly all actives have a fitted effect of over 40% in size); details: renal proximal tubule cells viability; activity change, negative = cytotoxicity: at 91.7 µM (top of the series) unless noted
Procedure, shortened: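 Primary rat renal proximal tubule cells (1000/well) were treated with compounds for 40 hr at 37 °C in complete medium. Intracellular ATP was measured by CellTiter-Glo luminescence, and AC50 values came from Hill-equation fits of concentration-response data.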

[6] = Cell Viability - Mesenchymal (AID 546; active means well fitted curve in the direction sought with a large enough effect; an effect the other way counts as inactive or inconclusive;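 further: cells exposed to compound for 40 hours before reading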); details: mesenchymal cells viability, qHTS; activity change, negative = cytotoxicity: at 91.7 µM (top of the series)
Procedure, shortened: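 AC50 values reflect the drop in intracellular ATP in a human kidney mesenchymal line derived from normal glomeruli. Treatment lasts 40 hr at 37 °C in complete medium, and the signal comes from CellTiter-Glo luminescence.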

[7] = Cellular Toxicity (caspase-3) HepG2 (AID 654; active means well fitted curve in the direction sought with a large enough effect; an effect the other way counts as inactive or inconclusive;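 further: cells exposed to compound for 16 hours before reading; 0% = DMSO alone and 100% = caspase signal from 100 µM tamoxifen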); details: HepG2 caspase-3 activation, luminescence, 0% = DMSO only, 100% = tamoxifen; series mostly up to 92.2 µM
Procedure, shortened: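 HepG2 cells (1500/well) in complete medium were treated with compounds for 16 hr at 37 °C. Caspase-3/7 activity was then read as luminescence from peptide-aminoluciferin cleavage. AC50 came from Hill fits, normalized to DMSO and 100 uM tamoxifen.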

[8] = Cellular Toxicity (caspase-3) Renal Proximal Tubule (AID 667; active means well fitted curve in the direction sought with a large enough effect; an effect the other way counts as inactive or inconclusive;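 further: cells exposed to compound for 16 hours at 37 °C before detection; 0% = DMSO basal and 100% = 10 µM staurosporine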); details: renal proximal tubule cells; at 91.7 µM (top of the series) unless noted
Procedure, shortened: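 Primary rat proximal tubule cells, 1000/well, 5 h plating at 37 °C, then compound 16 h at 37 °C. Caspase-Glo 3/7 reagent, 1 h RT, luminescence. Normalized to DMSO (basal) and 10 uM staurosporine (100%); Hill-fit AC50.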

[9] = MultiTox-Fluor Cytotoxicity Assay - LYMP1-002 - Live Cells (AID 955; active means well fitted curve in the direction sought with a large enough effect; an effect the other way counts as inactive or inconclusive; further: on the % scale 0 is the no-effect control and ±100 the full control effect); details: LYMP1-002 lymphoblastoid live-cell protease fluorescence viability; series mostly up to 46.1 µM
Procedure, shortened: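 Human lymphoblastoid LYMP1-002 cells, 2500/well in complete medium, rested 5 hr at 37 C, then exposed to compounds for 16 hr at 37 C. Live-cell protease cleavage of GF-AFC read by fluorescence (Ex/Em 405/510) after 60 min at room temperature; AC50 from Hill fits.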

[10] = MultiTox-Fluor Cytotoxicity Assay - LYMP1-003 - Live Cells (AID 962; active means well fitted curve in the direction sought with a large enough effect; an effect the other way counts as inactive or inconclusive;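 further: 0% = DMSO only and full loss = 92 µM tetraoctylammonium bromide; cytotoxic hits lower the live-cell protease signal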); details: LYMP1-003 lymphoblastoid cells, MultiTox-Fluor live-cell protease fluorescence; series mostly up to 92.2 µM
Procedure, shortened: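 LYMP1-003 human lymphoblastoid cells (2500/well) in complete medium were preincubated 5 hr at 37 C, then exposed to compounds for 16 hr at 37 C. Live-cell protease cleavage of GF-AFC read by fluorescence (Ex/Em 405/510); AC50 from Hill fits.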

[11] = qHTS assay for environmental chemicals that activate the Aryl hydrocarbon Receptor (AhR) signaling pathway (AID 651777; active means well fitted curve in the direction sought with a large enough effect; an effect the other way counts as inactive or inconclusive; further: % of control where 0% means no effect; nearly all actives have a fitted effect of over 15% in size); details: 1A2-DRE human hepatoma cells, luciferase, 24 h; activation: active compounds read high
Procedure, shortened: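 Luminescence read-out: One-Glo added for 30 min at RT after 24 hr compound treatment (37 C, 5% CO2) of human hepatoma cells expressing a DRE/CYP1A2 promoter–luciferase reporter; increased signal indicates AhR activation.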

[12] = qHTS assay for small molecule agonists of the antioxidant response element (ARE) signaling pathway measured by Nrf2-dependant transcriptional activity - cell viability counter screen (AID 720653; active means well fitted curve in the direction sought with a large enough effect in the repeat runs; an effect the other way counts as inactive or inconclusive; further: potency means the concentration at half of the fitted maximal effect); details: ARE-bla HepG2 viability, CellTiter-Glo ATP luminescence, 16 h; max response: active compounds read low
Procedure, shortened: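 Cytotoxicity counter screen: intracellular ATP quantified by CellTiter-Glo luminescence in the same ARE-bla HepG2 plates, after 16 h compound exposure and a 2 h beta-lactamase substrate step.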

[13] = NFAT Signaling Pathway (AID 444); details: Jurkat NFAT-bla M1, carbachol, beta-lactamase ratio, 5 h; at 17.2 µM (top of the series) unless noted;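 further: carbachol stimulus at about its EC50 of 1 µM final; on the % scale 0 is the no-effect control and ±100 the full control effect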
Procedure, shortened: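 Read-out: CCF4 FRET ratio (460 nm/530 nm) after 1 h RT dye loading, used for %activity and AC50 from titration series. Cells: Jurkat NFAT-β-lactamase/M1 line, treated with compound plus 1 uM carbachol for 5 h, 37 °C.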

[14] = Stat Signaling Pathway (AID 446); details: ME-180 SIE beta-lactamase reporter, IL-6 stimulated, 5 h; series mostly up to 17.2 µM;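 further: ME-180 cervical cancer cells given 40 pM IL-6 alongside compound; SIE-controlled beta-lactamase reporter measured as 460/530 nm FRET emission ratio; on the % scale 0 is the no-effect control and ±100 the full control effect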
Procedure, shortened: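 ME-180 SIE-bla cells; overnight plating; cpd + IL-6 40 pM, 5 h, 37 C; LiveBLAzer 2.5 h RT; 460/530 nm emission ratio. Normalized to 300 pM IL-6 and 125 nM JAK inhibitor controls.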

[15] = biological target: Glucocorticoid receptor (Homo sapiens) (UniProt P04150); test: GR-GFP Redistribution (AID 450;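 active means compounds whose dose series gives a full or clear partial fitted curve of increased nuclear translocation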; further: potency means the concentration at half of the fitted maximal effect); details: U2OS GR-GFP nuclear translocation, laser cytometry, 2 h
Glucocorticoid receptor (Homo sapiens), sequence (P04150 whole entry, looked up, the tested form may be a part): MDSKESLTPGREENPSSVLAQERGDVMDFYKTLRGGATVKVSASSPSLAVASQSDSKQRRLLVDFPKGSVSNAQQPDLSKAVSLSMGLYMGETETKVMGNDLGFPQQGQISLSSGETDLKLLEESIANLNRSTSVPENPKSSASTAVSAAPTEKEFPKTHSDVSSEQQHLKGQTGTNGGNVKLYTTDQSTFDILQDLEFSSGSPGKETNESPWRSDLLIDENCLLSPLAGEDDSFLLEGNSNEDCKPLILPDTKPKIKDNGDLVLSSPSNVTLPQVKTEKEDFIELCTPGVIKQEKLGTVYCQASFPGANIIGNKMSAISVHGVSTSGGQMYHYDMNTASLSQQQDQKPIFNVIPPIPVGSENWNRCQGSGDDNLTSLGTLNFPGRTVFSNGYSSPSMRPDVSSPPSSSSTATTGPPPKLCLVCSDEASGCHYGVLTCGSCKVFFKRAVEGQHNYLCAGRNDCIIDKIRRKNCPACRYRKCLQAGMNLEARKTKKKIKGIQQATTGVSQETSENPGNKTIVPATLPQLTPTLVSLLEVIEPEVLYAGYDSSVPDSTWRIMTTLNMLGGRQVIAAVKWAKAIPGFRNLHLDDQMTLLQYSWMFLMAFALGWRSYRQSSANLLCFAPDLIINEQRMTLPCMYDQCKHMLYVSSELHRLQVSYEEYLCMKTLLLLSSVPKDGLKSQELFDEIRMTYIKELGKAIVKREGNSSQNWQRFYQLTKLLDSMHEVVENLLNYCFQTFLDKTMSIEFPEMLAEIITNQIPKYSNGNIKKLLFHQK

[16] = biological target: Glucocorticoid receptor (Homo sapiens) (UniProt P04150); test: GR-EFC Redistribution (AID 451; calls by dose curve; further: potency means the concentration at half of the fitted maximal effect); details: CHO-K1 GR-EFC translocation, beta-gal luminescence, 2 h
Procedure, shortened: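 Translocation of GR-ED fusion to nuclear EA restores b-gal, read by luminescence after 1 h room-temperature detection. Engineered CHO-K1 biosensor cells, 1,000/well, exposed 2 h at 37 C to titrations up to 46 uM final.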

[17] = biological target: 3',5'-cyclic-AMP phosphodiesterase 4B (Homo sapiens) (UniProt Q07343); test: qHTS Assay for Inhibitors of PDE-IV (AID 607; active means well fitted activation curve with a large enough effect in the main read-out, with a control signal flat, not every such curve was filed as active; further: % of control where 0% means no effect); details: HEK293 ACTOne CNG channel cells, membrane potential fluorescence; series mostly up to 22.9 µM
3',5'-cyclic-AMP phosphodiesterase 4B (Homo sapiens), sequence (Q07343 whole entry, looked up): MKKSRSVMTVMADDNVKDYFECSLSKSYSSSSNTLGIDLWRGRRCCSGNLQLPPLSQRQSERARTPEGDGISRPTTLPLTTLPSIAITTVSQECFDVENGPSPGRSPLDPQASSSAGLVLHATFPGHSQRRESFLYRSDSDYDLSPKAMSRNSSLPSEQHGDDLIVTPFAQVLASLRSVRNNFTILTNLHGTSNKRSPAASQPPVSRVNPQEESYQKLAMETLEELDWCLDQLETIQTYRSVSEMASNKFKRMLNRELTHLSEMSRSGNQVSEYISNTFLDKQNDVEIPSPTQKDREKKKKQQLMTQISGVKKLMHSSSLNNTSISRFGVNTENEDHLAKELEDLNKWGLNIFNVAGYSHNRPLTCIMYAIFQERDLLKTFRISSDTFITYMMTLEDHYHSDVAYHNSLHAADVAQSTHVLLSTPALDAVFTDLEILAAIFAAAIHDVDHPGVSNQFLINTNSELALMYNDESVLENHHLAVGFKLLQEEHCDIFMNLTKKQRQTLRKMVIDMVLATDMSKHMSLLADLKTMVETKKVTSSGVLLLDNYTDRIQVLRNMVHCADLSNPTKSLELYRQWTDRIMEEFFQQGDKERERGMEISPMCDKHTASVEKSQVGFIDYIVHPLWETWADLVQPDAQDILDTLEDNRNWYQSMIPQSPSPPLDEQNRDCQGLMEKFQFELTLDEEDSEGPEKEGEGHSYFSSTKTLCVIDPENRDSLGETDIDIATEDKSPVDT
Procedure, shortened: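 ACTOne HEK293 cells carry a modified cAMP-gated CNG channel and express endogenous PDE4; plated 1000 cells/well, compounds up to 22.9 uM final. Membrane-potential dye fluorescence (ex 535/em 590) was read; parental cells received 10 uM forskolin + 100 uM RO 20-1724.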

[18] = biological target: Cytochrome P450 2C9 (Homo sapiens) (UniProt P11712); test: qHTS Assay for Inhibitors and Substrates of Cytochrome P450 2C9 (AID 883; active means well fitted curve in the direction sought with a large enough effect; an effect the other way counts as inactive or inconclusive; further: nearly all actives have a fitted effect of over 60% in size; further: potency means the concentration at half of the fitted maximal effect); details: recombinant CYP2C9, luciferin-H luminescence, 60 min; series mostly up to 57.1 µM
Cytochrome P450 2C9 (Homo sapiens), sequence (P11712 whole entry, looked up): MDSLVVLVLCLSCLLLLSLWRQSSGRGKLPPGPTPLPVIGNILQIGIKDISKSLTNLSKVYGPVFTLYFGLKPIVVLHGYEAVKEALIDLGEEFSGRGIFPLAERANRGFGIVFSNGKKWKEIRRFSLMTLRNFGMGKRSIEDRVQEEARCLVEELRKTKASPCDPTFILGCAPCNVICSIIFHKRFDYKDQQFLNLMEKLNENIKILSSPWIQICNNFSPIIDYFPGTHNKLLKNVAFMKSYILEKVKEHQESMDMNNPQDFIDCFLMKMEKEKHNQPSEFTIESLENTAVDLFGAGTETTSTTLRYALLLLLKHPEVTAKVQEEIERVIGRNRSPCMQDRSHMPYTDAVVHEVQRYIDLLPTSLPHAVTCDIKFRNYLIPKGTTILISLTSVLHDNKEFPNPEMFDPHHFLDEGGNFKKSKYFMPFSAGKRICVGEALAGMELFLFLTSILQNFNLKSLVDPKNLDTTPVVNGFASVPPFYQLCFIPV
Procedure, shortened: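 Inhibition of CYP2C9 is scored as loss of luminescence, with 57uM sulphaphenazole defining 100% inhibition. Substrate Luciferin-H is used at 100uM, equal to its KM; enzyme at 10nM in 25mM KPO4, 60 min at 37C with NADPH regeneration.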

[19] = biological target: Cytochrome P450 2D6 (Homo sapiens) (UniProt P10635); test: qHTS Assay for Inhibitors and Substrates of Cytochrome P450 2D6 (AID 891; active means well fitted curve in the direction sought with a large enough effect; an effect the other way counts as inactive or inconclusive; further: nearly all actives have a fitted effect of over 60% in size; further: potency means the concentration at half of the fitted maximal effect); details: recombinant CYP2D6, luciferin-ME EGE luminescence; series mostly up to 57.1 µM
Cytochrome P450 2D6 (Homo sapiens), sequence (P10635 whole entry, looked up): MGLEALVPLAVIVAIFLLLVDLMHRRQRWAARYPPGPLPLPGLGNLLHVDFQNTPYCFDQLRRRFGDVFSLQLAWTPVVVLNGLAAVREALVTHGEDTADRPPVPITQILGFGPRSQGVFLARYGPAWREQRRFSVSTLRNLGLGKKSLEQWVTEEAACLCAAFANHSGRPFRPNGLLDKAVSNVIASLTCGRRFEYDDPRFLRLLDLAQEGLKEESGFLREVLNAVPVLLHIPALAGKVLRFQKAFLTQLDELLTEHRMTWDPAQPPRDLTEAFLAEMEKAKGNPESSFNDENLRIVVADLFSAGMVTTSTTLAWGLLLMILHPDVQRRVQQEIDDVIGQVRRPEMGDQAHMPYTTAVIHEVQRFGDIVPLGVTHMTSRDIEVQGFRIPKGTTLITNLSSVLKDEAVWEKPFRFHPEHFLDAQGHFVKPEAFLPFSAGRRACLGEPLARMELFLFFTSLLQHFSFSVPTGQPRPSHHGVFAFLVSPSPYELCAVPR
Procedure, shortened: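 Human CYP2D6 (5 nM) with 30 uM Luciferin-ME EGE (at Km) in 100 mM KPO4, compound preincubated 10 min, then NADPH regeneration system for 60 min at room temperature. Luciferin read by luminescence; normalized to 1.43 uM quinidine.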

## C(=NC1CCCCC1)=NC1CCCCC1
[1]
  Potency: > 92 µM
[2]
  Potency: > 92 µM
[3]
  outcome: inactive
[4]
  Potency: 10 µM (active)
[5]
  Potency: inactive
[6]
  Potency: inactive
[7]
  outcome: inactive
[8]
  caspase-3 activation: 5.14%
[9]
  Potency: inactive
[10]
  Potency: inactive
[11]
  activation: 2.78% and 1.69%
[12]
  Potency: 7.94 µM (active)

## Cn1c(O)c(C(=O)c2ccccc2Cl)c(=O)n(C)c1=O
[13]
  activity change, negative = inhibition: 6.46%
[14]
  outcome: inactive
[15]
  Potency: > 20.6 µM

## Cc1ccc2c(c1)[C@@H]1CN(C)CC[C@@H]1N2C(=O)Nc1cccc(C(F)(F)F)c1
[13]
  activity change, negative = inhibition: -12.5%
[14]
  outcome: inactive
[15]
  Potency: > 20.6 µM

## COc1ccc(-n2c(SC)nc3ccccc3c2=O)cc1
[13]
  activity change, negative = inhibition: 12.3%
[14]
  outcome: inactive
[15]
  Potency: > 20.6 µM

## CN1CCc2nc(SCC(=O)OC(C)(C)C)c(C#N)cc2C1
[13]
  activity change, negative = inhibition: -15.8%
[14]
  outcome: inactive
[15]
  Potency: > 20.6 µM

## C=CCC1(CN2CCCCCC2=O)C(=O)NC(=O)NC1=O
[13]
  activity change, negative = inhibition: 2.02%
[14]
  outcome: inactive
[15]
  Potency: > 20.6 µM

## CCCCC1(CN2CCCC2=O)C(=O)NC(=O)NC1=O
[13]
  activity change, negative = inhibition: -2.56%
[14]
  outcome: inactive
[15]
  Potency: > 20.6 µM

## Oc1cc2c(cc1O)[C@H]1c3ccccc3CN[C@@H]1CC2
[13]
  activity change, negative = inhibition: -4.87% [at 38 µM]
[14]
  outcome: inactive
[15]
  Potency: > 46 µM
[16]
  Potency: > 46 µM
[3]
  outcome: inactive
[17]
  outcome: inactive

## O[C@@H]1CCCC[C@H]1N1CCC(c2ccccc2)CC1
[13]
  activity change, negative = inhibition: -6.89% [at 38 µM]
[14]
  outcome: inactive
[15]
  Potency: > 46 µM
[16]
  Potency: > 46 µM
[3]
  outcome: inactive
[17]
  outcome: inactive

## COc1cc2c(cc1OC)-c1c(O)c(OC)cc3c1[C@@H](C2)N(C)CC3
[15]
  Potency: > 46 µM
[16]
  Potency: > 46 µM
[3]
  outcome: inactive
[17]
  outcome: inactive
[18]
  Potency: inactive
[19]
  Potency: 15.8 µM (active)

## CN1C[C@H](CO)C=C2c3cccc4[nH]cc(c34)C[C@H]21
[15]
  Potency: > 46 µM
[16]
  Potency: > 46 µM
[3]
  outcome: inactive
[17]
  outcome: inactive
[19]
  Potency: 0.0251 µM (active)

## c1cc2c(cc1[C@H]1OC[C@H]3[C@@H]1CO[C@H]3c1ccc3c(c1)OCO3)OCO2
[15]
  Potency: > 46 µM
[16]
  Potency: > 46 µM
[3]
  outcome: inactive
[17]
  outcome: inactive
[18]
  Potency: 3.98 µM (active)
[19]
  Potency: 15.8 µM (active)

## O=C(Nc1ccncc1)c1c(O)c2ccccc2n(Cc2ccccc2)c1=O
[13]
  activity change, negative = inhibition: 22.9%
[15]
  Potency: > 20.6 µM

## CC(C)C[C@H](NC(=O)[C@@H]1CCCN1C(=O)[C@@H](N)Cc1ccc(O)cc1)C(=O)NCC(N)=O (H-YPLG-NH2)
[13]
  activity change, negative = inhibition: 14.8%
[14]
  outcome: inactive
[15]
  Potency: > 20.6 µM

## CC1=C2[C@@H]3OC(=O)[C@H](C)[C@H]3CC[C@@]2(C)C=CC1=O
[15]
  Potency: > 46 µM
[16]
  Potency: > 46 µM
[3]
  outcome: inactive
[17]
  outcome: inactive
[18]
  Potency: inactive
[19]
  Potency: inactive

## O=C1C2CCN(CC2)[C@@H]1Cc1ccc2ccccc2c1O
[14]
  outcome: inactive
[15]
  Potency: > 20.6 µM

## CC[C@H](CO)NC(=O)[C@H]1C=C2c3cccc4[nH]cc(c34)C[C@H]2N(C)C1
[15]
  Potency: > 46 µM
[16]
  Potency: > 46 µM
[3]
  outcome: inactive
[17]
  outcome: inactive

## C[C@@H]1O[C@@H](O[C@H]2C[C@@H](O)[C@]3(CO)[C@@H]4[C@@H](O)C[C@]5(C)[C@H](C6=CC(=O)OC6)CC[C@@]5(O)[C@H]4CC[C@@]3(O)C2)[C@H](O)[C@H](O)[C@@H]1O
[13]
  activity change, negative = inhibition: -76.4% [at 38 µM] (active)
[3]
  outcome: inactive
[17]
  outcome: inactive

## CCCCCCCCCCCCCC(=O)O[C@H]1[C@@H](C)[C@@]2(O)[C@@H](C=C(CO)C[C@]3(O)C(=O)C(C)=C[C@@H]23)C2C(C)(C)[C@]21OC(C)=O (some centres not stated)
[15]
  Potency: > 46 µM
[16]
  Potency: > 46 µM
[3]
  outcome: inactive

## C[C@@H](CO)NC(=O)[C@H]1C=C2c3cccc4[nH]cc(c34)C[C@H]2N(C)C1
[15]
  Potency: > 46 µM
[16]
  Potency: > 46 µM
[3]
  outcome: inactive
[17]
  outcome: inactive
[18]
  Potency: inactive
[19]
  Potency: 12.6 µM (active)

## CC1(C)CC(=O)C(C=NCCN2CCN(C(=O)Cc3ccc(F)cc3)CC2)=C(O)C1
[14]
  outcome: inactive
[15]
  Potency: > 20.6 µM

## Cc1c(N=Cc2c(O)n(Cc3ccco3)c(=O)[nH]c2=O)c(=O)n(-c2ccccc2)n1C
[14]
  outcome: inactive
[15]
  Potency: > 20.6 µM

## C=CCCN1C[C@@H]2C[C@H](C1)c1cccc(=O)n1C2
[15]
  Potency: > 46 µM
[16]
  Potency: > 46 µM
[3]
  outcome: inactive
[18]
  Potency: inactive
[19]
  Potency: inactive
